# Source: ChEMBL document CHEMBL3988442, “University of Dundee, Small-Polar-MMV Screening Library” (2021)
# Among all 48,000 compounds or so, about 13,000 (27%) showed an effect of 50% or more. The list shows a part of the results.
# Test system: Wolbachia pipientis
# Assay: Anti-Wolbachia Cell-Based Screen
# Type: functional
# Parameters: scale not given: in the data most compounds retested in dose-response had high values
# Settings: 5 µM
row,Compound,Percent Effect
1,COc1coc(CN2CCCC(CCc3ccc(F)c(F)c3)C2)cc1=O (configuration not stated),29.51%
2,COCc1ncn2c1CN(C(=O)c1ccc3ccccc3n1)CC2.O=C(O)C(F)(F)F,86.38%
3,CCOc1cccc(CNC(C)c2ccc(-n3ccnc3)cc2)c1O (configuration not stated),-2.856%
4,O=C(O)C1(Cc2cccc(-c3ccc(F)cc3)c2)CCOCC1,105.2%
5,CCCN1Cc2cc(Br)ccc2OCC1=O,11.44%
6,Cc1nc(CC(=O)N2CCCC2c2nc(C(C)C)no2)cs1 (configuration not stated),-8.92%
7,CN1CCC(C(=O)NCCC2CN(c3cnn(C)c(=O)c3)CCO2)CC1 (configuration not stated),98.07%
8,Cn1cc(C2(C)CN(Cc3ccc(Cl)c(F)c3)CCO2)cn1 (configuration not stated),-1.471%
9,COc1ccc2c(c1)OCC(Cc1ccc(N(C)C)nc1)C2 (configuration not stated),-17.41%
10,CS(=O)(=O)NC1CCN(C(=O)c2ccc(Br)cc2)C1 (configuration not stated),2.662%
11,O=C(O)C(F)(F)F.O=C(c1ccncc1)N1CC[C@H]2[C@H]1CCN2S(=O)(=O)C1CC1,-0.5443%
12,COCCc1noc(CN2CCCC2Cn2cccn2)n1 (configuration not stated),82.73%
13,Cn1cc(CN2CCc3c(cnc(-c4ccccc4)c3C(=O)O)C2)cn1.O=C(O)C(F)(F)F.O=C(O)C(F)(F)F,-3.13%
14,Clc1ccc(-c2nnc([C@H]3CCN(C4CCCCC4)C3)o2)cc1,11.2%
15,Cc1cnn(CC2CCCN2Cc2nccn2CC(F)(F)F)c1 (configuration not stated),129.3%
16,Cc1cc(CN2CCN(C(=O)C(C)C)[C@@H]3CS(=O)(=O)C[C@@H]32)ccc1F,-3.716%
17,Cc1cccc(-n2nc(CC(C)C)nc2CCn2ccc(=O)[nH]c2=O)c1,22.44%
18,CC(C)(O)CSCCNC(=O)c1ccc(F)cc1Cl,-9.614%
19,Cc1nocc1C(=O)N1CCc2c(CN(C)C)nn(C)c2C1,93.65%
20,COCCCN(C)C1CCCN(Cc2noc(C)n2)C1 (configuration not stated),-3.028%
21,CC(C)CCn1cc(C(C(=O)O)N2CCC(N3CCSCC3)CC2)cn1 (configuration not stated),123.7%

row,Compound,Percent Effect
1,Cc1nc(Nc2ncccn2)cc(C2CCCN2Cc2ncc[nH]2)n1 (configuration not stated),97.78%
2,COc1ccc(NC(=O)C(C)n2cncn2)cn1 (configuration not stated),104.1%
3,Cc1cc(CN2CCN(C(=O)C3(C#N)CCCC3)CC2)on1,-5.531%
4,NC(=O)CN1CCCN(C(=O)c2ccn(-c3cccc(F)c3)n2)CC1,-12.78%
5,CCc1cc(NCc2cc3n(n2)CCCN(S(C)(=O)=O)C3)nc(C)n1,3.028%
6,CCCC(=O)N(CCCN1CCOCC1)c1nc2c(Cl)cccc2s1.Cl,31%
7,CCOCC1CN(Cc2ccsc2)Cc2cnn(C)c21 (configuration not stated),100.2%
8,CN(Cc1noc2c1CCCC2)C(=O)Cn1c(=O)cnc2ccccc21,5.556%
9,O=C(N1CCCO1)[C@@]12CCO[C@@H]1CCN(Cc1ccc(F)cc1)C2.O=C(O)C(F)(F)F,99.96%
10,N#CC1(C(=O)NCCCNc2ccc(C(F)(F)F)cn2)CCCC1,-0.7429%
11,O=C(c1c[nH]c(=O)c(Cl)c1)N1CCc2ccccc2C1,10.27%
12,Cc1noc(CCCC(=O)N2CSCC2C(=O)NCC2CC2)n1 (configuration not stated),8.382%
13,O=S1(=O)CCC(N2CCN(c3cc(C(F)(F)F)ccn3)CC2)C1 (configuration not stated),0.5225%
14,CC1=Nc2c(c(O)nn2C(C)C)C(c2cnn(C)c2)S1 (configuration not stated),103.6%
15,CCOc1ccccc1N(C)C(=O)c1ccc(Cl)cn1,-0.6778%
16,COc1cccc(C(CO)NC(=O)NC(C)C)c1 (configuration not stated),-12.05%
17,CC(C)NC(=O)CNC(C)COc1ccccc1 (configuration not stated),2.359%
18,c1cnnc(N2CCC(c3nnc(Cn4ccnc4)n3C3CC3)CC2)c1,-16.04%
19,CCOCCC(=O)NCCNc1nccc(C(F)(F)F)n1,-1.225%
20,CC(Cc1ccccn1)N(C)C(=O)c1ncc[nH]1 (configuration not stated),-16.95%
21,CN1CCN(C(=O)CCC(=O)c2cccs2)Cc2ccccc21,-12.13%

row,Compound,Percent Effect
1,Cc1noc(C)c1CN1CC[C@H]2[C@@H]1CCC(=O)N2CC1CCOCC1.O=C(O)C(F)(F)F,107.1%
2,Cc1cc(C)n(CC(=O)N2CCC(NS(C)(=O)=O)CC2)n1,-12.4%
3,CC(Cn1cnc2cn(C)nc2c1=O)Oc1cccnc1 (configuration not stated),-0.8182%
4,Cc1cccnc1CN1CCN(Cc2ccc(-c3cc[nH]n3)o2)CC1,0.5837%
5,Cc1ccc(C(=O)N2Cc3ccccc3C2)cc1N1CCNC1=O,-8.111%
6,O=C(NCc1n[nH]c2c1CCCCC2)c1cnn2c1CCCC2,-12.98%
7,O=C(O)C1(n2cccn2)CCN(Cc2nc(-c3ccccc3)no2)CC1,-13.7%
8,COc1ccc(OC)c([C@@H]2N[C@H](c3nccs3)Cc3ccsc32)c1,139.9%
9,CN(C)CC(=O)N1CCC2(CC1)Cc1ccccc1CN(C)C2=O.O=C(O)C(F)(F)F,100.6%
10,O=C1CC(CNc2cncc(Cl)n2)c2ccccc2N1 (configuration not stated),-4.513%
11,CSCCC(NC(N)=O)C(=O)NCc1ccc(-n2cccn2)cc1 (configuration not stated),-16.66%
12,O=C(NCCn1cccn1)Nc1cc(C(=O)N2CCOCC2)ccc1Cl,-1.545%
13,CC(C)c1nc(CC(=O)N(C)Cc2ccc3c(c2)OCO3)cs1,-4.138%
14,CC(c1cncs1)N(C)Cc1ccc(CCC(C)(C)O)cc1 (configuration not stated),-1.575%
15,C1CC(c2noc(C3CC3)n2)CN(CCOCC2CC2)C1 (configuration not stated),14.88%
16,CS(=O)(=O)CCSC1CCN(c2ccccc2F)C1=O (configuration not stated),-0.4258%
17,Cc1noc(-c2cccnc2N(C)Cc2ccc([S+](C)[O-])cc2)n1 (configuration not stated),9.143%
18,Cc1ccccc1-c1noc(C2CC(C(C)C)=NO2)n1 (configuration not stated),10.38%
19,CN1CC(c2ccccc2)CC12CCN(C(=O)c1c(Cl)cnn1C)CC2 (configuration not stated),11%
20,FC(F)Oc1ccc(CNCc2cc(Br)c3c(c2)OCO3)cc1,-6.924%
